The record followed here is PubChem BioAssay (NCATS).

Structures are written as SMILES. Results filed as inconclusive are left out. A call without a number means that no potency is given here. Calls of active or inactive are those of the source. Calls follow the shape of the dose curve; as a rule, active = well fitted inhibition curve with a large enough effect; inconclusive = small, poorly fitted or top-dose-only effect; inactive = no such curve, though single readings can be large or run the other way. *1 amine or outer side, *2 acyl side, *3 side chain or, on linkers, in order; H or OH if unused. Where a SMILES comes first, the peptide text is derived from it. Bridges are numbered along the chain shown (N, C = ends). [ ]: non-standard residue; d: D form. The star is where a group is joined. ξ: configuration not given here. ξhTyr(3S-OH,4S-OH,3'-OSO3H) = NC(C(=O)O)[C@H](O)[C@@H](O)c1ccc(O)c(OS(=O)(=O)O)c1; Orn(4R-OH,5R-OH) = O=C([C@H](C[C@@H](O)[C@@H](O)N[*:3])N[*:1])[*:2]; X2 = CCCCCOc1ccc(-c2cc(-c3ccc(C(=O)*)cc3)no2)cc1; X3 = C[C@H]1CN([*:1])C(C(=O)[*:2])[C@H]1O; ξGln(3R-OH) = NC(=O)C[C@@H](O)C(N)C(=O)O; ξPro(4R-OH) = O=C(O)C1C[C@@H](O)CN1; ξThr(3R) = C[C@@H](O)C(N)C(=O)O

The experiment is described as follows: P-glycoprotein substrates identified in KB-3-1 adenocarcinoma cell line, qHTS therapeutic library screen (AID 1346986). Also: nearly all actives have a fitted effect of over 60% in size. The note with it: KB-3-1 parental cells viability, CellTiter-Glo, 72 h; series mostly up to 44.5 µM. Here is the method:
The ATP-binding cassette transporters P-glycoprotein (P-gp) is known to limit brain penetration of many chemotherapy drugs. […] We used the CellTiter-Glo viability assay to test library compounds against the parental KB-3-1 human cervical adenocarcinoma cell line and the colchicine-selected sub-line KB-8-5-11 that over-expresses P-gp. KB-8-5-11 cells were also tested in the presence of a P-gp inhibitor (tariquidar) to assess reversability of transporter-mediated resistance. Of the tested compounds, a total of 90 P-gp substrates were identified including 55 newly identified P-gp substrates. Substrates were confirmed using an orthogonal killing assay against HEK-293 cells transfected with P-gp. As exemplars, we confirmed that AT7159 (cyclin-dependent kinase inhibitor); AT9283, (Janus kinase 2/3 inhibitor); ispinesib (kinesin spindle protein inhibitor); gedatolisib (PKI-587, phosphoinositide 3-kinase/mammalian target of rampamycin inhibitor); GSK-690693 (AKT inhibitor); and KW-2478 (heat shock protein 90 inhibitor) were substrates , and direct ATPase stimulation was assessed. ABCG2 was also found to confer high levels of resistance to AT9283, GSK-690693 and gedatolisib, while ispinesib, AT7519 and KW-2478 were weaker substrates.
The HeLa derivative cell line, KB-3-1, and its colchicine-selected, P-gp-overexpressing subline, KB-8-5-11 were maintained in DMEM with 10% FCS and Pen/Strep with glutamine at 37 degree C in 5% CO2. For KB-8-5-11 cells, colchicine was added to the medium at a concentration of 100 ng/mL. HEK-293 cells transfected with empty vector (pcDNA) or vector containing human ABCB1 (MDR-19) or ABCG2 (R-5) have been described previously (Robey, Lin, Qiu, Chan & Bates, 2011) and were maintained in EMEM supplemented with 10% FCS, Pen/Strep and glutamine with 2 mg/ml G418 to select for the expression of the transporter. Cultures were confirmed to be free of mycoplasma infection using the MycoAlert Mycoplasma Detection Kit (Lonza, Walkersville, MD). For the screen, assay medium was identical to culture medium except for KB-8-5-11 where colchicine was excluded from the medium.
All cell lines were plated into 1536-well plates at 500 cells/well in 5 uL media. Compounds were then pinned in dose-response using a 1536-head pin tool (Kalypsis, San Diego, CA) and plates were incubated at 37 degree C in 5% CO2 for an additional 72 h. CellTiter-Glo reagent (Promega) was dispensed into the wells, incubated for 5 min and luminescence was read on a ViewLux instrument (Perkin-Elmer). Cytotoxic compounds were defined as those that yielded a curve class of -1.1, -1.2, -2.1, -2.2, -2.3, or -2.4, a maximum response of >50% and an AC50 of < 10 uM. Cherry-picked hits from screening analysis were tested with both the KB pair of cell lines, and the pcDNA (empty vector control) and MDR-19 (P-gp overexpressing) pair were tested, in the absence and presence of tariquidar.
For `C/C=C/C=C/C(O)=C1/C(=O)[C@]2(C)C(=O)[C@@](C)(O)[C@H]1[C@H]([C@@]1(C)OC(=O)C(C)=C1O)[C@H]2C(=O)CC/C=C/C`, the Potency entry is “inactive”.

`Cc1ccc(-c2c(-c3nn(C)c4ncnc(N5CCC(N6CCCCC6)C5)c34)cnn2C)cc1` (stereo not given): the Potency entry is “inactive”.

Take `C=C1C(OC(C)=O)CCC2(C)CC3(O)OC(=O)C(C)=C3CC12` (stereo not given): the Potency entry was “inactive”.

`CC(=O)O[C@H]1C[C@@H](O)C(C)(C)C2C[C@@H](OC(C)=O)[C@@]3(C)C4=CCC(C(CO)CC(O)C5OC5(C)C)[C@]4(C)CCC3[C@]21C` (stereo not given in full): the Potency result was “inactive”.

For the compound `COc1cc2nc(=NC(=O)c3cccnc3)n3c(c2cc1OC)NCC3`, the Potency result is “inactive”.

For the compound `C=C1[C@H](OC(C)=O)[C@H]2[C@@H](OC(C)=O)C(C)C[C@]2(OC(C)=O)C(=O)[C@H](C)/C=C/C(C)(C)C(=O)[C@H](OC(=O)C(C)C)[C@H]1OC(C)=O` (stereo not given in full), the Potency result was “inactive”.

As to `Cn1cc(CCn2cnc(-c3cnn(C)c3)c2-c2ccc(C#N)cc2)cn1`, the Potency entry was “inactive”.

`O=C(/C=C/c1ccc(O)cc1)OC[C@H]1O[C@H](O[C@@]2(CO)O[C@@H](CO)[C@H](O)[C@H]2O)[C@H](O)[C@@H](O)[C@@H]1O`: the Potency entry is “inactive”.

As for `C=C(C(=O)OC)[C@]12O[C@@](C)(CC[C@@]3(O)/C(=C\C)C(=O)O[C@]3(C)C[C@@H]1OC(=O)C(CO)CN1CCCC1C(=O)O)CC2=O` (stereo not given in full), the Potency result was “inactive”.

On to `CCCCCOc1ccc(-c2cc(-c3ccc(C(=O)N[C@H]4C[C@@H](O)[C@@H](O)NC(=O)C5[C@@H](O)[C@@H](C)CN5C(=O)C([C@H](O)CC(N)=O)NC(=O)C([C@H](O)[C@@H](O)c5ccc(O)c(OS(=O)(=O)O)c5)NC(=O)C5C[C@@H](O)CN5C(=O)C([C@@H](C)O)NC4=O)cc3)no2)cc1` (stereo partly drawn) (X2-[Orn(4R-OH,5R-OH)][ξThr(3R)][ξPro(4R-OH)][ξhTyr(3S-OH,4S-OH,3'-OSO3H)][ξGln(3R-OH)][X3]; lactam 1-C), for which the Potency entry is “inactive”.

Consider `CC1=C[C@H](O)[C@H]2C(C)(C)CCC[C@]2(C)[C@@]1(O)CO`, for which the Potency entry was “inactive”.

Regarding `O=C(OCC1=CC(Cl)C(O)C(OC(=O)c2ccccc2)C1O)c1ccccc1` (stereo not given), the Potency entry is “inactive”.

In the case of `CC1(C)CC[C@]2(C(=O)O[C@@H]3O[C@H](CO[C@@H]4O[C@H](CO)[C@@H](O)[C@H](O)[C@H]4O)[C@@H](O)[C@H](O[C@@H]4O[C@H](CO)[C@@H](O)[C@H](O)[C@H]4O)[C@H]3O)CC[C@]3(C)C(=CCC4[C@@]5(C)CC[C@H](O[C@@H]6OC[C@@H](O)[C@H](O)[C@H]6O)[C@@](C)(C(=O)O)C5CC[C@]43C)[C@@H]2C1` (stereo not given in full), the outcome is “inactive [at 9.29 µM]”.

Take `Nc1ncnc2c1c(COc1cccc(Cl)c1)nn2C1CCOCC1`: the Potency entry is “inactive”.

On to `O=C(O)CCc1cc2ccoc2cc1O[C@@H]1O[C@H](CO)[C@@H](O)[C@H](O)[C@H]1O`, for which the Potency result is “inactive”.

As to `C[C@H]1CC(=O)C2=C(C1)C(O)C(O)[C@@]1(O)[C@H]2C(=O)c2cccc(O)c2[C@@H]1O` (stereo not given in full), the Potency result is “inactive”.

In the case of `CC(C)=CCC(O)[C@](C)(O)C1[C@H](O)C[C@@]2(C)C3CC=C4C(C[C@H](O)[C@@H](O[C@@H]5O[C@H](CO)[C@@H](O)[C@H](O)[C@H]5O)C4(C)C)[C@]3(C)C(=O)C[C@]12C` (stereo not given in full), the Potency entry was “inactive”.

With `CC1CCC2(C(=O)O)CCC3(C)C(=CCC4C5(C)C[C@@H](O)[C@@H](O)C(C)(CO)C5CCC43C)C2C1(C)O` (stereo not given in full), the Potency entry is “inactive”.

With `Cc1cc(CNC(=O)c2cc(C(=O)NCc3ccc(F)c(C)c3)ncn2)ccc1F`, the Potency entry is “inactive”.

Turning to `CC1(C)O[C@H]2CC(=O)OC[C@@]23C1=C(O)C(=O)[C@]1(C)C3CC[C@@]2(C)[C@H](c3ccoc3)OC(=O)[C@H]3O[C@]321` (stereo not given in full), the Potency entry was “inactive”.

Turning to `C/C=C1/[C@H](O[C@@H]2O[C@H](CO)[C@@H](O)[C@H](O)[C@H]2O)OC=C2C(=O)O[C@@H]3C[C@@H](C(C)CO)[C@H](COC(=O)C[C@H]21)[C@H]3C` (stereo not given in full), the Potency entry is “inactive”.

As for `CC1(C)OC(=O)C=C[C@@]2(C)C1CC(=O)[C@]1(C)C2CC[C@@]2(C)[C@H](c3ccoc3)OC(=O)[C@H]3O[C@]321` (stereo not given in full), the Potency result is “inactive”.

Take `CCCCNc1nc(N)c2[nH]c(=O)n(Cc3ccc(OCCN(C)C)nc3)c2n1`: the Potency result was “inactive”.

Consider `C#CCCCn1cc(-c2cccc3c2N[C@@H](C)CC(=O)N3)cn1`, for which the Potency result is “inactive”.

On to `C[C@@H]1O[C@@H](O[C@@H]2[C@@H](O)[C@H](O[C@@H]3[C@@H](O)[C@@H](O)[C@H](O[C@H]4[C@H](OC(=O)[C@]56CCC(C)(C)C[C@H]5C5=CCC7[C@@]8(C)C[C@H](O)[C@H](O[C@@H]9O[C@H](C(=O)O)[C@@H](O)[C@H](O)[C@H]9O)[C@@](C)(CO)C8[C@H](O)C[C@@]7(C)[C@]5(C)C[C@H]6O)O[C@@H](CO)[C@@H]4O)O[C@H]3C)OC[C@H]2O)[C@H](O)[C@H](O)[C@H]1O` (stereo not given in full), for which the outcome is “inactive [at 9.29 µM]”.

For the compound `Cc1oc(S(=O)(=O)N2CCCCC2)cc1NC(=O)Nc1ccccc1`, the Potency entry is “inactive”.

As for `COC(=O)c1[nH]c(=O)c2ccccc2c1-c1ccc[nH]1`, the Potency result is “inactive”.

For `C=C1CCc2occ(C)c2[C@H]2[C@H]1[C@@]13O[C@@]1(C[C@@H](C)[C@H]3OC(C)=O)[C@H]1O[C@@]21C`, the Potency result is “inactive”.

As to `COc1ccccc1Oc1c(NS(=O)(=O)c2ccc(C)cn2)nc(-c2ccncc2)nc1OC`, the Potency result was “inactive”.

With `COc1c2c(c(C)c3c1C(=O)OC3)OC1(C)CC(O)C34OC(OC)(CCC3(C)C1C2)OC4(C)CO` (stereo not given), the Potency entry was “inactive”.

`CC1(CO)CC(O)C2(C)CCC3(C)C(=CCC4C5(C=O)CCC(OC6OC(C(=O)O)C(O)C(O)C6OC6OC(C(=O)O)C(O)C(O)C6O)C(C)(C)C5CCC43C)C2C1` (stereo not given): the outcome is “inactive [at 9.29 µM]”.

Regarding `CC1(C)CC[C@]2(C(=O)O[C@@H]3O[C@H](CO)[C@@H](O)[C@H](O)[C@H]3O)CC[C@]3(C)C(=CCC4[C@@]5(C)CC[C@H](O[C@@H]6O[C@H](C(=O)O)[C@@H](O[C@@H]7O[C@H](CO)[C@@H](O)[C@H](O)[C@H]7O)[C@H](O)[C@H]6O)C(C)(C)C5CC[C@]43C)C2C1` (stereo not given in full), the outcome is “inactive [at 9.29 µM]”.

As to `COc1cc(O)cc2c1C(=O)OC(C)CCCCCCC2` (stereo not given), the Potency result was “inactive”.

`Cc1occc(=O)c1O[C@@H]1O[C@H](CO)[C@@H](O)[C@H](O)[C@H]1O`: the Potency entry was “inactive”.

Regarding `CO[C@H]1c2cc(C(C)C)c(O)c(O)c2[C@@]23CCCC(C)(C)C2[C@@H]1OC3=O` (stereo not given in full), the Potency result is “inactive”.

As to `CC[C@H](C)[C@H](NC(=O)[C@H](Cc1ccc(O)cc1)NC(=O)[C@@H](N)C(C)C)C(=O)N[C@@H](Cc1cnc[nH]1)C(=O)N1CCC[C@H]1C(=O)N[C@@H](Cc1ccccc1)C(=O)O`, the outcome was “inactive [at 5.11 µM]”.

Consider `O=C(O)C(Cc1ccccc1)NC(=O)C1CCCN1` (stereo not drawn) (H-Pro-Phe-OH; configuration not given here), for which the Potency result was “inactive”.

On to `CCCC/C=C\CCCCCc1cc(=O)c2ccccc2n1C`, for which the Potency entry is “inactive”.

For the compound `COc1cc(C2Oc3c(OC)cc(CCCO)cc3C2CO)ccc1O` (stereo not given), the Potency entry is “inactive”.

In the case of `CCC(C)C(C(=O)O)N1Cc2c(OCC=C(C)C)c(C)c(OC)c(C(=O)O)c2C1=O` (stereo not given), the Potency result is “inactive”.
